A selection: hits, their analogues and other compounds. The true share with any hit is near 3.6%.
BoNT F protease: BoNT F light chain protease inhibition; Multiplex microsphere protease cleavage assay, flow cytometry; 360,000 compounds, 0.22% hits; inhibition, % at 10 µM; in the data active means inhibition above about 35%, passing the limit was not always enough; inconclusive means no clear call, values can overlap the other calls; further: plate controls were buffer without enzyme for full effect and enzyme alone for no effect
Bead autofluor: flagged as autofluorescent in microsphere protease counterscreen; compound autofluorescence counterscreen, microsphere flow cytometry; hits give high values; 360,000 compounds, 3.1% hits; fluorescence intensity (no concentration beside the values); in the data active means fluorescence intensity above about 16000; inconclusive means no clear call, values can overlap the other calls
BoNT-A LC inh2: inhibitors of Botulinum neurotoxin A light chain protease. 360,000 compounds, 0.17% hits. AID 588499. inhibition, % at 10 µM. multiplex microsphere protease substrate cleavage, flow cytometry; further: plate controls were buffer without enzyme for full effect and enzyme alone for no effect
SARS 3CLpro inh: SARS-CoV 3CLpro protease inhibition; AID 1706; recombinant SARS-CoV 3CLpro, quenched FRET peptide cleavage; 290,000 compounds, 0.14% hits; inhibition, % at 6 µM; in the data active means inhibition above about 12%
BJeLR viability: BJeLR cell viability loss. inhibition, % (no concentration beside the values). 300,000 compounds, 0.17% hits. AID 1554. BJeLR (HRASV12) viability, CellTiter-Glo ATP luminescence, 48 h; in the data active means inhibition above about 50%; inconclusive means no clear call, values can overlap the other calls
Anthrax LF prot: inhibitors of Bacillus anthracis lethal factor protease. P15917. multiplex microsphere protease cleavage assay, LF. inhibition, % at 10 µM. 360,000 compounds, 0.12% hits. AID 588501; further: plate controls were buffer without enzyme for full effect and enzyme alone for no effect
BoNTA LC inh 1: blocks botulinum neurotoxin A light chain protease | shares compounds with BoNT F protease | inhibition, % at 10 µM | multiplex microsphere protease assay, flow cytometry | 720 compounds, 3% hits; in the data active means inhibition above about 32%
BoNTF LC inh 1: blocks botulinum neurotoxin F light chain protease; shares compounds with BoNT F protease; multiplex microsphere protease cleavage assay, flow cytometry; inhibition, % at 10 µM; 720 tested, under 10 active; call rule not given here
Anthrax LF CP1: inhibitors of Bacillus anthracis lethal factor protease. shares compounds with BoNT F protease. multiplex microsphere protease cleavage assay, LF. inhibition, % at 10 µM. 720 tested, under 10 active. AID 602142; call rule not given here
The depositor's hits bear a star; ? = inconclusive; / = no result given. Unless noted, no stated cut-off is given here; in the data, active means inhibition above about 30%; inconclusive means no clear call, values can overlap the other calls; inactive means below that.

SMILES	BoNT F protease	Bead autofluor	BoNT-A LC inh2	SARS 3CLpro inh	BJeLR viability	Anthrax LF prot	BoNTA LC inh 1	BoNTF LC inh 1	Anthrax LF CP1
CCCS(=O)(=O)NCc1ccc2c(c1)cc(C)n2C	-41.4	?	69.3*	-2.2	-3.4	3.4	1.4	-13.8	-2.4
Cc1ccc2oc(=O)c3cnn(CC(=O)N4CCCc5ccccc54)c3c2c1	-13.1	4878	-1.0	-4.5	-7.2	-7.1	/	/	/
O=C(O)CN1C(=O)CC(c2ccccc2)CC1=O	?	3836	-1.7	1.9	-3.5	4.6	/	/	/
Cc1cc2cc(CNC(=O)c3cccs3)ccc2n1C	-71.5	1271	79.0*	-1.8	-5.5	-2.7	15.2	-33.5	1.6
CCOc1cc(CNCCc2ccccc2F)ccc1OC	83.3*	3522	10.2	1.0	6.7	13.1	-0.4	-4.9	-3.5
O=C1CC(N2CCN(c3ccc(Cl)cc3)CC2)C(=O)N1c1ccc(F)cc1 (stereo not given)	56.5*	3880	2.6	-0.2	2.4	-3.3	-1.5	1.1	-3.0
CCN(CC)C(=O)c1csc([C@@H]2O[C@H](CO)[C@H](O)[C@H](O)[C@H]2O)n1	-6.9	3942	-0.4	/	/	-7.3	/	/	/
CCc1ccc(-c2cc(C(F)(F)F)n3nc(C(=O)Nc4c(C)nn(Cc5ccccc5Cl)c4C)cc3n2)s1	17.0	21126*	?	0.7	-6.4	29.2	5.0	2.6	4.0
CCc1cc2cccc(C)c2nc1SCC(=O)NC1CCCC1	36.8*	3309	-0.6	7.4	4.1	4.1	0.8	-2.6	-2.4
CC(CC(=O)O)CC(=O)Nc1nncs1 (stereo not given)	3.2	4925	-0.5	-3.8	-6.9	-4.2	/	/	/
COc1ccccc1CCNS(=O)(=O)c1cc2c3c(c1)CCN3C(=O)CC2	1.1	5210	-2.5	/	2.7	3.9	/	/	/
O=C(Nc1ccc2nc(-c3cccs3)c(-c3cccs3)nc2c1)N1CCOCC1	28.8	18209*	68.2*	3.3	-1.5	41.3*	38.6*	2.1	15.8
CC(C)NC(=O)Cn1cc(S(=O)(=O)N2CCCC2)c(S(=O)(=O)N2CCCC2)c1	-1.5	4762	-3.1	-0.1	-1.0	1.4	/	/	/
N#Cc1cccc(C(c2nnnn2C2CCCC2)N2CCCCCC2)c1 (stereo not given)	32.2	3317	0.4	-2.7	-4.7	-3.4	1.9	2.0	3.1
O=C(COC(=O)c1ccc(Cl)cc1)NCC1CCCCC1	-2.0	3644	-0.1	/	/	-7.7	/	/	/
Cc1ccccc1-n1c(SCC(=O)N2CCC(C(=O)O)CC2)nnc1-c1ccncc1	4.4	4070	0.3	0.8	-3.0	2.0	/	/	/
COc1ccc(CCNC(=O)C2CCN(S(=O)(=O)N3CCOCC3)CC2)cc1OC	36.5*	11415	4.1	-1.2	-2.6	0.5	-1.5	2.8	-1.3
O=C(c1cccnc1Cl)N1CCOCC1	-1.1	4160	0.1	2.7	-7.5	-4.6	/	/	/
CC(=O)OC1CC(OC2C(O)CC(OC3C(O)CC(OC4CCC5(C)C(CCC6C5CCC5(C)C(C7=CC(=O)OC7)CCC65O)C4)OC3C)OC2C)OC(C)C1OC1OC(CO)C(O)C(O)C1O (stereo not given)	3.4	2999	0.0	/	/	-2.7	/	/	/
CCN(CCCNC(=O)CN1C(=O)COc2ccccc21)c1ccccc1	20.8	5098	30.5*	-1.8	/	34.8*	0.7	-3.1	-4.2
Cc1cc2cc(CNC(=O)CC(C)C)ccc2n1C	12.8	17533*	30.9*	-1.9	-2.2	33.8*	0.5	-6.7	-1.8
COc1ccccc1C(=O)NNC(=S)NC(=O)c1ccco1	-7.5	2183	-1.1	-5.6	19.5	-0.3	/	/	/
OC(c1cccc(Cl)c1)c1nc(-c2ccc(Cl)cc2)cs1 (stereo not given)	-10.6	3308	-0.8	/	/	-4.1	/	/	/
O=C(NCc1ccc2c(c1)OCO2)c1nn2cccnc2c1Cl	-2.4	4481	-1.2	-2.1	2.1	5.1	/	/	/
O=C1NCN(C2CCCCC2)CN1	1.0	4090	0.5	/	/	3.2	/	/	/
SMILES	BoNT F protease	Bead autofluor	BoNT-A LC inh2	SARS 3CLpro inh	BJeLR viability	Anthrax LF prot	BoNTA LC inh 1	BoNTF LC inh 1	Anthrax LF CP1
Cn1cnnc1SCC(=O)Nc1ccc(S(N)(=O)=O)cc1	37.4*	2989	0.7	3.6	-7.4	33.8*	-0.8	-0.2	-0.4
COc1ccc(-c2ccnc(SCC(=O)c3ccc(Cl)cc3)n2)cc1	70.0*	6905	7.9	0.0	0.2	37.6*	0.3	-4.1	-2.0
CCCCN(C)C(=O)c1cc2cc3ccc(OC)cc3nc2s1	-4.1	3426	1.0	2.7	11.6	-6.6	0.2	-1.7	-0.4
Cc1c(C(=O)Nc2ccccc2[N+](=O)[O-])csc1-c1ccccc1	39.3*	2581	5.1	3.0	4.7	-0.9	-1.4	-5.8	-2.2
CCCNC(=O)c1c(C)cc(=O)oc1C	-0.2	16085	0.0	2.8	6.2	-7.7	/	/	/
O=C(Nc1ccccc1)C1CCN(c2nccs2)CC1	?	?	40.0*	2.7	2.8	40.5*	2.3	-9.2	4.4
O=C(NCc1cccnc1)c1sc2cc(Cl)ccc2c1Cl	-11.7	11830	-0.5	-6.8	1.3	-0.3	/	/	/
c1ccc(Nc2c3c(nc4ncnn24)CCC3)cc1	3.8	10506	-0.4	-0.1	-0.1	2.6	/	/	/
Cc1cc2c(c(=O)o1)C(c1ccc([N+](=O)[O-])o1)C(C#N)=C(N)O2 (stereo not given)	?	5078	-10.1	-0.1	-10.0	-17.4	/	/	/
Nc1ccc(-c2nnn(CC(=O)N3CCCCC3)n2)cc1	?	3071	1.2	-5.2	-11.2	46.5*	-0.9	-2.3	-4.5
COc1ccc(CNC(=O)C2CCN(C(=O)c3ccc(-c4ccccc4)cc3)CC2)cc1	-20.9	3412	-1.1	0.0	-12.9	31.9*	0.5	-5.1	0.4
O=S(=O)(CCN(CCS(=O)(=O)C(F)(F)F)CC1CCCO1)C(F)(F)F (stereo not given)	-11.6	12390	-0.9	2.6	3.9	-2.9	/	/	/
CCCN1C(=O)C(O)(c2c(C)[nH]c3ccccc23)c2ccccc21 (stereo not given)	-15.4	3980	-4.6	1.4	-4.2	3.6	/	/	/
CCc1ccc(NC(=O)CSc2nc3ccsc3c(=O)n2CCC(=O)O)cc1	0.0	5318	-0.5	5.8	-9.6	3.0	/	/	/
CC(C)n1c(NCc2ccccc2O)nc2ccccc21	48.7*	3793	-1.4	-3.5	-1.9	0.8	-0.5	-2.9	-0.7
COc1ccc(NS(=O)(=O)c2cccc(C(=O)NNC(=O)NCCCl)c2)cc1	1.0	3271	-0.8	0.8	-10.7	-3.8	/	/	/
O=C(COc1ccccc1)NCc1n[nH]c(=S)n1-c1ccccc1	46.6*	4390	7.4	2.1	6.9	0.7	0.7	-0.4	-0.2
CC1CCCC(N2CCN(C(=O)c3ccccc3F)CC2)C1 (stereo not given)	?	3001	1.4	-0.2	-2.0	37.8*	-0.6	-5.2	2.2

Screens: PubChem BioAssay, several laboratories
